Screening results from PubChem BioAssay.
Compounds with a hit are over-represented: about 2.6% of the library has one in this group of screens.
Shn3 inh set2: reduction of Shn3 3'UTR firefly luciferase signal, primary screen, Schnurri-3 inhibitor project, cell-based, Clone20 osteoblasts, set 2; Clone20 osteoblast Shn3 3'UTR firefly luciferase, 24 h; 0.52% of 360,000 active; inhibition, % at 12.5 µM;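 active means mean inhibition of at least 75% with every replicate also reaching 75%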;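 further: 0% = median of neutral control wells and 100% = pilot-screen positive control compound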
KKLEB cytotox: cytotoxicity in KKLEB CF airway cells, primary screen, cytotoxicity control for CF NF-kB inhibitor project, cell-based, uHTS, fluorescence assay plates; activity change (cytotoxicity), % at 5 µM; 0.36% of 360,000 active; KKLEB CF airway cells viability, ATPlite luminescence, overnight; stronger effect = lower value; cells stimulated with P. aeruginosa culture filtrate; AID 602141, 2011;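 active means corrected activity change at or below -50% at 5 µM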
Peg3 promoter: Peg3 promoter-driven luciferase inhibitors, primary screen, cell-based, HeLa, luciferase luminescence; inhibition, % at 20 µM; HeLa PEG-Prom luciferase reporter, overnight; 1.7% of 360,000 active;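 active means inhibition of at least 50% at 20 µM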
CF NFkB block: inhibitors of PAF-induced NF-kB signaling, primary screen, cell-based, GFP fluorescence, uHTS; 0.86% of 360,000 active; AID 588850, 2011; inhibition, % at 5 µM; KKLEB NF-kB-GFP reporter, GFP fluorescence overnight;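 active means at least 50% inhibition at 5 µM, scaled per plate between neutral and stimulator controls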;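 further: PAF is a Pseudomonas aeruginosa culture filtrate used as stimulus; plate controls were PAF-stimulated DMSO wells for no effect and unstimulated DMSO wells for full effect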
HIF-2a inh: HIF-2a reporter inhibitors, primary screen, luminescence, 786-0 RCC cells; 786-0 RCC cells HIF-2a reporter, luciferase luminescence, overnight; inhibition, % at 18.8 µM; 0.72% of 360,000 active;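 active means inhibition of the luminescence signal of 40% or more relative to plate controls, in a single-dose primary screen at 18.75 µM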
Mdm2 MdmX conf: retested Mdm2-MdmX interaction blockers, confirmation, cell-based, luminescence, single concentration, set 2; shares compounds with HIF-2a inh; SaOS-2 split-luciferase Mdm2/MdmX complementation; inhibition, % at 8 µM; 99% of 740 active;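 active means mean inhibition of the luminescence signal across two replicates at or above 26 percent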
Target sequence (O15151 whole entry, looked up): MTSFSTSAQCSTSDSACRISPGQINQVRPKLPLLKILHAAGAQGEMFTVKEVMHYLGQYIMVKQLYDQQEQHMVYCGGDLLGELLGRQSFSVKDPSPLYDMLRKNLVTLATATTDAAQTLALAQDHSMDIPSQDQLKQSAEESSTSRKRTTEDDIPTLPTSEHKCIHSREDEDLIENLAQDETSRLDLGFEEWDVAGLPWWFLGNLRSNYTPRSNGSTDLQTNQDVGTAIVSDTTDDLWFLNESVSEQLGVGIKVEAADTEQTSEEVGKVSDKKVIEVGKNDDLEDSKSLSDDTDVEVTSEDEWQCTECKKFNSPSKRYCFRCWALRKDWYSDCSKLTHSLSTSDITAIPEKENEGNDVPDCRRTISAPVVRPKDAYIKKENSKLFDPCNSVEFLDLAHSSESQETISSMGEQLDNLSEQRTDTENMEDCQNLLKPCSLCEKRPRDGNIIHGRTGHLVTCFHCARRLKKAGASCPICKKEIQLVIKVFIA
Target sequence (Q00987 whole entry, looked up): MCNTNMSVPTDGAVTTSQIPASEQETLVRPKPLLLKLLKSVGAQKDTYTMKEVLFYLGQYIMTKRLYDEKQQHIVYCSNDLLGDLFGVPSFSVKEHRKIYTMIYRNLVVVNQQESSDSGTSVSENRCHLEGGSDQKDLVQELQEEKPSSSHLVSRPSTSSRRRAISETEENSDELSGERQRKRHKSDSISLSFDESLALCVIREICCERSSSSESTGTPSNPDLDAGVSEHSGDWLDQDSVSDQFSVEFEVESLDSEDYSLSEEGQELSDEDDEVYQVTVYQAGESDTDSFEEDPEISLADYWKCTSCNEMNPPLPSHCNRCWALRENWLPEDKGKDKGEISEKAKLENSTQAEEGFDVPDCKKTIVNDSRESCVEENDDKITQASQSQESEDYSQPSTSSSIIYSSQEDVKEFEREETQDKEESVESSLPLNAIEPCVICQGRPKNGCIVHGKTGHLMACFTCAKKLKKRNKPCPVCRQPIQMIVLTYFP
HIF-2a conf: HIF-2a reporter inhibitor retest, confirmation, luminescence, 786-0 RCC cells; shares compounds with HIF-2a inh; HIF-2a luciferase reporter luminescence, overnight; inhibition, % at 18.8 µM; 56% of 1,800 active; AID 651580, 2012;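 active means mean inhibition across four replicates of at least 40 percent at the single tested concentration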
HIF-1a counter: HIF-1a luciferase reporter signal reduction – MiaPaCa-2 cells, single concentration, counter-screen for HIF-2a inhibitor project, confirmation; shares compounds with HIF-2a inh; MiaPaCa-2 HIF-1a luciferase reporter, desferoxamine, overnight; inhibition, % at 18.8 µM; 72% of 1,800 active;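 active means mean inhibition of the reporter signal across four replicates at the single tested dose of 50% or more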
Starred values were filed as active, the others as inactive; . = no result shown.

SMILES	Shn3 inh set2	KKLEB cytotox	Peg3 promoter	CF NFkB block	HIF-2a inh	HIF-2a conf	HIF-1a counter	others
COc1ccc(S(=O)(=O)N2CCNC(=O)C2)cc1Br	-50	-5	5	7	12	.	.
O=C(OCC(=O)c1c[nH]c2ccccc12)c1cc(S(=O)(=O)N2CCOCC2)ccc1F	2	-16	12	-2	42*	16	72*
N#Cc1ccccc1COc1ccc(/C=C/C(=O)O)cc1	42	-6	10	3	87*	89*	56*
CC(C)NC(=O)/C(C#N)=C/c1cccc(NC(=O)c2ccccc2Cl)c1	8	-18	9	25	48*	34	15
COc1cc(/C=C2\SC(N)=NC2=O)cc(Cl)c1O	-5	5	-8	4	18	.	.
Cc1cccc(NC(=O)CCCc2ccccc2)c1C	-18	0	-54	7	-70	.	.
O=C(NCc1cccnc1)/C(=C/c1ccc(-c2cccc(Cl)c2)o1)S(=O)(=O)c1ccccc1	-14	-13	15	6	43*	34	30	Mdm2 MdmX conf=103*
Cc1cccc(CS(=O)(=O)c2ncc(Cl)c(C(=O)NCc3ccc4c(c3)OCO4)n2)c1	94*	-22	103*	89*	62*	49*	47
COC(=O)c1ccc2nc(Nc3nc4c(F)cc(F)cc4s3)sc2c1	55	-20	75*	38	90*	94*	90*
O=C(CCC(=O)NCc1ccccc1)NCc1ccccc1	19	-4	8	2	14	.	.
NC(=O)c1sc2nc3c(c(-c4cccs4)c2c1N)CCCCC3	-5	-51*	14	91*	34	.	.	Mdm2 MdmX conf=95*
O=C(NNc1nc2ccccc2o1)c1ccccc1	-38	-8	-20	-5	47*	80*	-26
COc1ccc(-c2cc(C(=O)Nc3ccccc3O)c3ccccc3n2)cc1OC	1	-3	-1	-25	-10	.	.
COc1ccc(-n2c(C)cc(C3=NNC(=NC4CC4)SC3)c2C)cc1	37	14	-167	-29	-114	.	.
Cc1ccccc1N(Cc1cc(=O)[nH]c2ccccc12)C(=O)CCl	12	-11	58*	34	27	.	.	Mdm2 MdmX conf=102*
COc1ccc(S(=O)(=O)N(C)C[C@H]2Oc3ccc(NC(=O)Nc4ccc(C(F)(F)F)cc4)cc3C(=O)N([C@H](C)CO)C[C@@H]2C)cc1	57	-15	41	23	-27	.	.
COc1ccc(C)cc1NC(=O)C(c1ccccc1)N1CCN(CC(=O)NC2CC2)CC1 (stereo unspecified)	4	4	15	-1	-4	.	.
CC1=NN(c2ccccc2)C(=O)/C1=C\c1cn(-c2ccccc2)nc1C	6	6	-10	-2	9	.	.
O=S(=O)(/C(=C/c1ccc(C(F)(F)F)cc1)c1nc2ccccc2[nH]1)c1ccccc1	39	-64*	106*	84*	90*	99*	107*
Cc1cc(=O)c2cc(NC(=O)c3ccccc3Cl)ccc2[nH]1	-11	-9	-6	6	8	.	.
CC(C)(C)c1ccc(C(O)CCCN2CCC(C(O)(c3ccccc3)c3ccccc3)CC2)cc1 (stereo unspecified)	97*	-15	96*	14	97*	-1	108*
Cc1ccc(-c2cc(Cc3ccccc3)c(=O)[nH]n2)cc1	2	-9	-3	-7	-16	.	.
COc1ccc(NC(=O)CCS(=O)(=O)c2ccccc2Cl)cc1S(=O)(=O)Nc1ccc(Cl)cc1	7	-9	28	-10	44*	17	68*
Cc1cccc([C@@H]2[C@@H]3C(=O)N(Cc4ccccc4)C(=O)[C@@H]3[C@]3(Cc4ccccc4)C(=O)N(c4ccc(C(F)(F)F)cc4)C(=O)N23)c1	22	2	4	8	-2	.	.	Mdm2 MdmX conf=103*
Cc1cccc(S(=O)(=O)Nc2cc(Cl)ccc2N2CCOCC2)c1	10	-9	23	17	-10	.	.
